Measured values as given in ChEMBL document CHEMBL2218924, “A broad activity screen in support of a chemogenomic map for kinase signalling research and drug discovery” (Biochem J, 2013).

Key:
[1] = molecular target: Platelet-derived growth factor receptor alpha (Homo sapiens) (UniProt P16234); settings: at 1 µM
[2] = molecular target: Platelet-derived growth factor receptor alpha (Homo sapiens) (UniProt P16234); settings: at 10 µM
[3] = molecular target: Platelet-derived growth factor receptor beta (Homo sapiens) (UniProt P09619); settings: at 1 µM
Platelet-derived growth factor receptor beta (Homo sapiens), sequence (P09619 whole entry): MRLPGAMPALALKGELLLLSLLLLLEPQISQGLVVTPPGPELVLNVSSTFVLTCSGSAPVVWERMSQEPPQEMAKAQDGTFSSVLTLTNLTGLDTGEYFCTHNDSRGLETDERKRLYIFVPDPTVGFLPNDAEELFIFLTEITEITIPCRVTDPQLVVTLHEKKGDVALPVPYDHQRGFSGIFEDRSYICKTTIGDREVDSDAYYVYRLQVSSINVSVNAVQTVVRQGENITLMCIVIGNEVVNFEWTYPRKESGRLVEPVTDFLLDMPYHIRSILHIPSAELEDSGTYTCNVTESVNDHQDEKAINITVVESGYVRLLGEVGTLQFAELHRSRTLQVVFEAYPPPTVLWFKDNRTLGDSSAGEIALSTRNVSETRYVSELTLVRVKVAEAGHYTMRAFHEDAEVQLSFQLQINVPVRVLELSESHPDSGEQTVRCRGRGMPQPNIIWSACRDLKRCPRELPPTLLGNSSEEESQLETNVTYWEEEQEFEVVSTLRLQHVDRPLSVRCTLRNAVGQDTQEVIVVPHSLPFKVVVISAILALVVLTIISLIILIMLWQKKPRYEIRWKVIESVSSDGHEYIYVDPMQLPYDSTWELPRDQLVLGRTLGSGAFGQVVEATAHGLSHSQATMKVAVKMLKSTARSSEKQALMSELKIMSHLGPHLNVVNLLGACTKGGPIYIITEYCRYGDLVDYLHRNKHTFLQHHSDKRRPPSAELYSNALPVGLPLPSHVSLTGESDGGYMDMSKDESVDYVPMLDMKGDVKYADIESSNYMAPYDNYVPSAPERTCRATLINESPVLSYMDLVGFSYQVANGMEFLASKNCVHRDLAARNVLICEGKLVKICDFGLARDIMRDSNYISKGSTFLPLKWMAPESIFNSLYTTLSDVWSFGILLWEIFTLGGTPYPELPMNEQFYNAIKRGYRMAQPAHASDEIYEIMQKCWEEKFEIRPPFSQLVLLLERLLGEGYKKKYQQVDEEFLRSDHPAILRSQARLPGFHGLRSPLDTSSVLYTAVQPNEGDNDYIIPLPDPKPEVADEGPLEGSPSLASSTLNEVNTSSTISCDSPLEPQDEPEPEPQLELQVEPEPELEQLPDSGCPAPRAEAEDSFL

[4] = molecular target: Platelet-derived growth factor receptor beta (Homo sapiens) (UniProt P09619); settings: at 10 µM
[5] = molecular target: T1, 3-phosphoinositide-dependent protein kinase 1 (Homo sapiens) (UniProt O15530); settings: at 1 µM
T1 sequence (whole entry): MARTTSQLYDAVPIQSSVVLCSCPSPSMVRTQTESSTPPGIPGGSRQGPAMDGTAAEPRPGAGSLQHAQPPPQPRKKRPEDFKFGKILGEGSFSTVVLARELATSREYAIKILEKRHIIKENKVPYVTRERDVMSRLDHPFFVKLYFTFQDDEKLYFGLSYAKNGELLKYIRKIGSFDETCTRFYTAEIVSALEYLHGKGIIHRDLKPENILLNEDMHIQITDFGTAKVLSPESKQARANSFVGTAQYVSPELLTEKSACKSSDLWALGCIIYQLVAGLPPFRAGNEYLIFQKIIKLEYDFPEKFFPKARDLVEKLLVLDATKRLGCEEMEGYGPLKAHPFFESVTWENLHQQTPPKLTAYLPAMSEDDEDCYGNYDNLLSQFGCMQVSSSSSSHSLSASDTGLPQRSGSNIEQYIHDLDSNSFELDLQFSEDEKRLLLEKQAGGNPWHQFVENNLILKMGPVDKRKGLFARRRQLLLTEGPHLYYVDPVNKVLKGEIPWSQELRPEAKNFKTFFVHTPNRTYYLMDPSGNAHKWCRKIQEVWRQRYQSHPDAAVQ

[6] = molecular target: T1, 3-phosphoinositide-dependent protein kinase 1 (Homo sapiens); settings: at 10 µM
[7] = molecular target: cAMP-dependent protein kinase catalytic subunit alpha (Homo sapiens) (UniProt P17612); settings: at 1 µM
[8] = molecular target: cAMP-dependent protein kinase catalytic subunit alpha (Homo sapiens) (UniProt P17612); settings: at 10 µM
[9] = molecular target: RAC-gamma serine/threonine-protein kinase (Homo sapiens) (UniProt Q9Y243); settings: at 1 µM
RAC-gamma serine/threonine-protein kinase (Homo sapiens), sequence (Q9Y243 whole entry): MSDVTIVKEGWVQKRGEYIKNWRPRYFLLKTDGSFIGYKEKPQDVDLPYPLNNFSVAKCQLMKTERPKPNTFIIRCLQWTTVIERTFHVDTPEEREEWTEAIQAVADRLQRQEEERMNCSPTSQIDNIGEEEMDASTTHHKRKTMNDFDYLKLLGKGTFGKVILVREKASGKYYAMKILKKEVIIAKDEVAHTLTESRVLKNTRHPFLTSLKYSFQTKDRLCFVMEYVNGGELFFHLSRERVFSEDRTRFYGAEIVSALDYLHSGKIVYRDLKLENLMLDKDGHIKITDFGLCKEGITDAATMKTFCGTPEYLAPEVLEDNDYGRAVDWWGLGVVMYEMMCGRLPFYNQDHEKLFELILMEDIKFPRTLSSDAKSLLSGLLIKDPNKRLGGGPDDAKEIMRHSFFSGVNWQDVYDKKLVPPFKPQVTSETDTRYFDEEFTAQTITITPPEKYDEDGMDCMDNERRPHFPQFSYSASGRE

[10] = molecular target: RAC-gamma serine/threonine-protein kinase (Homo sapiens) (UniProt Q9Y243); settings: at 10 µM
[11] = molecular target: Protein kinase C alpha type (Homo sapiens) (UniProt P17252); settings: at 1 µM
[12] = molecular target: Protein kinase C alpha type (Homo sapiens) (UniProt P17252); settings: at 10 µM
[13] = molecular target: Protein kinase C beta type (Homo sapiens) (UniProt P05771); settings: at 1 µM
Protein kinase C beta type (Homo sapiens), sequence (P05771 2-671 limits assumed): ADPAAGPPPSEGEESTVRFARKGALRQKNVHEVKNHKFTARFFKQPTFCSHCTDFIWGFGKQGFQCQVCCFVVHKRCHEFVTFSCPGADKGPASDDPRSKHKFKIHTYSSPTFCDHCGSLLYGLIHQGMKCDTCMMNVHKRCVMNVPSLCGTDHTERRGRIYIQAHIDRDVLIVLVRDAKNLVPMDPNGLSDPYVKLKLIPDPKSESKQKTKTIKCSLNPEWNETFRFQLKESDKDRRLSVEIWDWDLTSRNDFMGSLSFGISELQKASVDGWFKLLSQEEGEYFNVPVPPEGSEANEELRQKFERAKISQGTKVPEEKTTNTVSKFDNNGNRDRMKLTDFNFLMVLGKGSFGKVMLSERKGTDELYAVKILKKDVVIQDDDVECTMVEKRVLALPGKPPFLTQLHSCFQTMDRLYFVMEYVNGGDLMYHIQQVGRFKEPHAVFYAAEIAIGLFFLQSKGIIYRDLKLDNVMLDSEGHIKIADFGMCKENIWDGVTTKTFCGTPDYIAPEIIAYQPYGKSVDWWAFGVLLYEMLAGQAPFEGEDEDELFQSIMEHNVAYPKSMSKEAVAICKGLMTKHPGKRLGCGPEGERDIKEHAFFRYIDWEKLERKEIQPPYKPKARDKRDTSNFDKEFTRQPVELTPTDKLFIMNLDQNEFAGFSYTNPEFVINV

[14] = molecular target: Protein kinase C beta type (Homo sapiens) (UniProt P05771); settings: at 10 µM
[15] = molecular target: Protein kinase C beta type (Homo sapiens) (UniProt P05771); settings: at 1 µM; remark: listed apart in the source
[16] = molecular target: Protein kinase C beta type (Homo sapiens) (UniProt P05771); settings: at 10 µM; remark: listed apart in the source
[17] = molecular target: Protein kinase C gamma type (Homo sapiens) (UniProt P05129); settings: at 1 µM
[18] = molecular target: Protein kinase C gamma type (Homo sapiens) (UniProt P05129); settings: at 10 µM
[19] = molecular target: Protein kinase C delta type (Homo sapiens) (UniProt Q05655); settings: at 1 µM
[20] = molecular target: Protein kinase C delta type (Homo sapiens) (UniProt Q05655); settings: at 10 µM

Platelet-derived growth factor receptor alpha (Homo sapiens), sequence (P16234 whole entry): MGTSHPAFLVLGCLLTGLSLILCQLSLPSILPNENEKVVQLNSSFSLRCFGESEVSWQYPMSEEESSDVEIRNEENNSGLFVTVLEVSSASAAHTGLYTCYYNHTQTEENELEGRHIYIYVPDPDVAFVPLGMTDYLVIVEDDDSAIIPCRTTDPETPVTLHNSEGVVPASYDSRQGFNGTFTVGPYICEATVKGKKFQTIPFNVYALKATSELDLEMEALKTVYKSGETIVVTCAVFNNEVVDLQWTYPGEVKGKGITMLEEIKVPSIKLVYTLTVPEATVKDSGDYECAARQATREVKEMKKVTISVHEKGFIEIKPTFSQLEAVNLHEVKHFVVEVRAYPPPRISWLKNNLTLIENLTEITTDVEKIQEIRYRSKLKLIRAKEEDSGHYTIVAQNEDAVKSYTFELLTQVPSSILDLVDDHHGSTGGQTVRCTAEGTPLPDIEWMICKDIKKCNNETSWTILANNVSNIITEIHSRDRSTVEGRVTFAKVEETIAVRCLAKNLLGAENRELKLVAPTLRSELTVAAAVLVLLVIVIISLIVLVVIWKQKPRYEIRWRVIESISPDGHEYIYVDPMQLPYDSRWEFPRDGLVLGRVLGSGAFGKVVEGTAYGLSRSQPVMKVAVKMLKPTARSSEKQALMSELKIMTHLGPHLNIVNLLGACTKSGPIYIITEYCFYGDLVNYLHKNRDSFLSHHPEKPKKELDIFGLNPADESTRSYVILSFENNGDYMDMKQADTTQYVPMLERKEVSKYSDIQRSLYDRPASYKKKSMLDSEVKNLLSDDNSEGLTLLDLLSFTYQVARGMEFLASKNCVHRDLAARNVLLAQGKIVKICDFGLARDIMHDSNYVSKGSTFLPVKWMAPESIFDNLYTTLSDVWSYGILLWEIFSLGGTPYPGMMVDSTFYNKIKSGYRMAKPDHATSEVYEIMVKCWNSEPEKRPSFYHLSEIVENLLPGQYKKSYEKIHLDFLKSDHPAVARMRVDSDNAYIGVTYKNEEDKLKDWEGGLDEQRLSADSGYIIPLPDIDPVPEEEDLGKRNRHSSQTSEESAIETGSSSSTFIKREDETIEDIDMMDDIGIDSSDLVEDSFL

| SMILES | residual activity [1] | residual activity [2] | residual activity [3] | residual activity [4] | residual activity [5] | residual activity [6] | residual activity [7] | residual activity [8] | residual activity [9] | residual activity [10] | residual activity [11] | residual activity [12] | residual activity [13] | residual activity [14] | residual activity [15] | residual activity [16] | residual activity [17] | residual activity [18] | residual activity [19] | residual activity [20] |
| --- | --- | --- | --- | --- | --- | --- | --- | --- | --- | --- | --- | --- | --- | --- | --- | --- | --- | --- | --- | --- |
| COc1ccc(C(=O)Nc2sc3c(c2C(N)=O)CCCC3)cc1OC | 87% | 86% | 89% | 97% | 95% | 96% | 97% | 95% | 102% | 87% | 106% | 100% | 109% | 94% | 111% | 101% | 117% | 104% | 101% | 104% |
| COc1cccc(-c2cc(=O)c3ccccc3o2)c1N | 107% | 110% | 114% | 108% | 114% | 99% | 96% | 95% | 100% | 95% | 113% | 104% | 106% | 105% | 121% | 108% | 107% | 119% | 113% | 113% |
| O=C(Nc1cccc(Nc2nccc(Nc3cccc(C(F)(F)F)c3)n2)c1)C1CC1 | 107% | 88% | 99% | 70% | 100% | 93% | 75% | 106% | 89% | 67% | 95% | 66% | 110% | 107% | 99% | 102% | 98% | 90% | 100% | 106% |
| CNc1cc2c(Nc3cccc(Br)c3)ncnc2cn1 | 122% | 107% | 109% | 113% | 100% | 64% | 102% | 98% | 104% | 93% | 106% | 95% | 118% | 105% | 104% | 103% | 109% | 94% | 104% | 105% |
| C[C@@H](N)[C@H]1CC[C@H](C(=O)Nc2ccncc2)CC1 | 99% | 102% | 107% | 106% | 95% | 83% | 96% | 80% | 104% | 93% | 94% | 84% | 101% | 87% | 81% | 34% | 97% | 96% | 48% | 12% |
| O=C1NC(=O)/C(=C\c2ccc3nccnc3c2)S1 | 116% | 109% | 97% | 106% | 111% | 98% | 71% | 70% | 98% | 85% | 108% | 88% | 124% | 121% | 101% | 100% | 109% | 83% | 99% | 81% |
| CO[C@H]1[C@@H](OC)C[C@H](C)[C@@H](OC)C2=CC(=O)C=C(NC(=O)/C(C)=C/C=C/[C@H](OC)[C@@H](OC(N)=O)/C(C)=C/[C@@H]1C)C2=O | 114% | 107% | 108% | 80% | 112% | 96% | 79% | 70% | 94% | 75% | 110% | 107% | 106% | 121% | 92% | 97% | 111% | 99% | 107% | 107% |
| CC(C)n1cnc2c(NCc3ccccc3)nc(NCCCO)nc21 | 105% | 107% | 98% | 94% | 107% | 104% | 98% | 99% | 104% | 90% | 99% | 102% | 106% | 105% | 105% | 104% | 92% | 104% | 94% | 98% |
| O=C(Nc1cccc(Nc2cc(Nc3cccc(C(F)(F)F)c3)ncn2)c1)C1CC1 | 110% | 109% | 98% | 93% | 93% | 87% | 103% | 112% | 90% | 96% | 102% | 101% | 105% | 104% | 98% | 97% | 112% | 106% | 93% | 94% |
| c1ccc(-c2n[nH]cc2-c2ccnc3ccccc23)nc1 | – | – | 96% | 109% | 104% | 104% | – | 93% | 96% | 96% | – | – | – | – | 101% | 94% | – | – | 94% | 92% |
| c1ccc(-c2n[nH]c3c2oc2ccccc23)cc1 | 33% | 5% | – | – | – | – | 70% | – | 90% | – | – | – | – | – | 96% | 98% | – | – | – | – |
| O=c1c2ccccc2[nH]c(=S)n1CCN1CCC(=C(c2ccc(F)cc2)c2ccc(F)cc2)CC1 | 105% | 97% | 106% | 85% | 116% | 111% | 92% | 114% | 93% | 40% | 108% | 105% | 109% | 109% | 101% | 104% | 116% | 117% | 101% | 97% |
| COc1cc2ncnc(N3CCN(C(=O)Nc4ccc(Oc5ccccc5)cc4)CC3)c2cc1OC | 26% | 6% | – | – | 106% | 116% | 102% | – | 94% | 112% | 99% | 103% | 106% | 97% | 101% | 102% | 103% | 107% | 101% | 110% |
| COc1cc2ncnc(Nc3ccc(NC(=O)c4ccccc4)cc3)c2cc1OC | – | 81% | – | 102% | – | 106% | 71% | 85% | – | 102% | – | 107% | – | – | 100% | 94% | – | – | 107% | 102% |
| COc1cc2ncc(-c3ccccc3)nc2cc1OC | 84% | 27% | 97% | 73% | – | – | 99% | 74% | – | – | – | – | 131% | 124% | 97% | 96% | – | – | – | – |
| CN(C)CCCn1cc(C2=C(c3c[nH]c4ccccc34)C(=O)NC2=O)c2ccccc21 | 121% | 78% | 106% | 65% | 63% | 15% | 60% | 20% | 30% | 7% | – | – | – | – | 9% | 2% | – | – | 2% | -1% |
